Fam108B counter: Fam108B inhibition, counter-screen for RBBP9 inhibitors. recombinant Fam108B, FP-Rh probe fluorescence polarization. inhibition, % at 9.51 µM. actives 0.33% (n = 300,000);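 active = inhibition above the screen mean inhibition plus 3 SD, computed separately per campaign, cut at about 18% in these data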;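 note: inhibitors lower polarization as less probe binds the enzyme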
pPAFAH FP inh: inhibitors of human plasma PAF acetylhydrolase (pPAFAH) | recombinant pPAFAH, FP-rhodamine probe fluorescence polarization | Q13093 | AID 463082 | inhibition, % at 3.39 µM | actives 1.5% (n = 330,000);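 active = inhibition above the mean inhibition across the screen plus 3 SD, cut at about 25% in these data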;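 note: inhibitors block binding of the rhodamine activity-based probe so polarization drops; 0% = enzyme with DMSO and 100% = wells lacking pPAFAH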
PAFAH1B3 FP inh: blocks human PAF acetylhydrolase 1B catalytic subunit 3. Q15102. recombinant PAFAH1B3, FP-rhodamine probe, fluorescence polarization. inhibition, % at 3.39 µM. actives 0.28% (n = 340,000);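 active = inhibition above the screen-wide average of all tested compounds plus 3 SD, cut at about 25% in these data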;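 note: 0% = enzyme with DMSO only and 100% = wells lacking PAFAH1B3 protein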
Target sequence (Q15102 whole entry, looked up): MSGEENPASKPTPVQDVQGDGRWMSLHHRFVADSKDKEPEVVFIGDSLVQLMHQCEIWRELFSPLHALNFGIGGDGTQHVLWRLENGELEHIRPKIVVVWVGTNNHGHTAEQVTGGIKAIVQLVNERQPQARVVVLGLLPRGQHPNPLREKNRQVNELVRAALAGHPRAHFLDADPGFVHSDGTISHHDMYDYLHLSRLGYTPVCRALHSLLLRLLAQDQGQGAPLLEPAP
PAFAH2 FP inh: PAFAH2 (human) inhibition; Q99487; recombinant PAFAH2, FP-rhodamine activity probe, fluorescence polarization; inhibition, % at 3.39 µM; actives 0.99% (n = 340,000); AID 492956;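 active = inhibition above the mean over all tested compounds plus 3 SD, cut at about 30% in these data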;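 note: inhibitors block probe labeling of enzyme so polarization drops; 0% = enzyme with DMSO and 100% = wells lacking PAFAH2 protein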
PAFAH1B2 inh: PAFAH1B2 (human) inhibition. P68402. recombinant PAFAH1B2, FP-rhodamine activity probe, fluorescence polarization. inhibition, % at 3.39 µM. actives 1.2% (n = 340,000). AID 492953;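 active = inhibition above the mean of all tested compounds plus 3 SD, cut at about 24% in these data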;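 note: 0% = enzyme with DMSO and 100% = wells lacking PAFAH1B2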
Target sequence (P68402 whole entry, looked up): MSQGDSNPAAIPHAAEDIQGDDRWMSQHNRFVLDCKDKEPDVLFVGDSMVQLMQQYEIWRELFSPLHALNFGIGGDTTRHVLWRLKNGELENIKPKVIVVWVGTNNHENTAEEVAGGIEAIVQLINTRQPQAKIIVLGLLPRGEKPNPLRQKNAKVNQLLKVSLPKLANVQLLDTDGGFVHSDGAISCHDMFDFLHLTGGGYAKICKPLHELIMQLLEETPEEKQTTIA
PME-1 primary: PME-1 (human) inhibition; AID 2130; recombinant PME-1, FP-Rh probe fluorescence polarization; Q9Y570; inhibition, % at 5.9 µM; actives 0.53% (n = 320,000);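 active = inhibition above the campaign mean of all compounds plus 3 SD, cut at about 26% in these data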;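 note: competitive labeling of PME-1 active site by serine hydrolase directed probe; 0% = PME-1 with DMSO and 100% = wells lacking PME-1 enzyme; inhibitors block probe labeling so polarization falls and inhibition rises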
Fam108b confirm: Fam108b (mouse) hydrolase inhibition, confirmation assay | shares compounds with Fam108B counter | recombinant Fam108b, FP-Rh probe fluorescence polarization | inhibition, % at 9.51 µM | actives 44% (n = 930);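 active = inhibition above a limit from the primary screen, the mean over all compounds plus 3 SD, cut at about 19% in these data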;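 note: 0% = median of active Fam108b wells and 100% = catalytically dead S170A mutant; inhibitors free the probe so polarization falls as inhibition rises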
Fam108b ABPP HTS: inhibits mouse Fam108b in gel-based ABPP; shares compounds with Fam108B counter; recombinant Fam108b, fluorophosphonate probe; inhibition, % at 20 µM; actives 44% (n = 260); AID 588649; in the data active = inhibition above about 40%
The depositor's hits bear a star. Most compounds without a hit are left out; they make up all but 2.8% or so of the library.

How did Cc1cccc(NS(=O)(=O)c2ccc3c(c2)oc(=O)n3C)c1C do in these assays?
PAFAH1B3 FP inh: 2; PAFAH2 FP inh: -2; PAFAH1B2 inh: 0

What do the screens show for `COc1ccc(O)c(/C=N/NC(=S)Nc2cccc(S(=O)(=O)N(C)C)c2)c1`?
Fam108B counter: 37*; pPAFAH FP inh: 11; PAFAH1B3 FP inh: 21; PAFAH2 FP inh: 26; PAFAH1B2 inh: 5; PME-1 primary: 53*; Fam108b confirm: -8

How did O=C(NCCS(=O)(=O)c1ccc(Br)cc1)c1c(F)cccc1F do in these assays?
Fam108B counter: 4; pPAFAH FP inh: 5; PAFAH1B3 FP inh: -6; PAFAH2 FP inh: -6; PAFAH1B2 inh: 5; PME-1 primary: -8

How did COc1cccc(C(=O)NCCS(=O)(=O)NC2CCCC2)c1 do in these assays?
Fam108B counter: 6; pPAFAH FP inh: -1; PAFAH1B3 FP inh: 5; PAFAH2 FP inh: 5; PAFAH1B2 inh: 7; PME-1 primary: 5

How did COC(=O)c1c(Cl)c2n3ccccc3c(C)c(-c3ccccc3)c-2c1C(=O)OC do in these assays?
Fam108B counter: 19*; pPAFAH FP inh: 20; PAFAH1B3 FP inh: 17; PAFAH2 FP inh: -1; PAFAH1B2 inh: 0; PME-1 primary: 16; Fam108b confirm: 10

How did CC(C)CC(NC(=O)OC(C)(C)C)C(=O)NC(C(=O)N1CCCC1C(N)=O)C(C)C (centres undefined) do in these assays?
Fam108B counter: -2; pPAFAH FP inh: 2; PAFAH1B3 FP inh: 5; PAFAH2 FP inh: -4; PAFAH1B2 inh: -1; PME-1 primary: -2

What do the screens show for `CCN1C(=O)C2(C(C(=O)c3cc4ccccc4o3)=C(O)C(=O)N2CCCN2CCOCC2)c2ccccc21` (centres undefined)?
Fam108B counter: 1; pPAFAH FP inh: 2; PAFAH1B3 FP inh: 9; PAFAH2 FP inh: 3; PAFAH1B2 inh: 0; PME-1 primary: 2

How did Oc1ccc(Nc2nc3ccccc3nc2Nc2ccc(O)cc2)cc1 do in these assays?
Fam108B counter: 45*; pPAFAH FP inh: 11; PAFAH1B3 FP inh: 40*; PAFAH2 FP inh: -35; PAFAH1B2 inh: 27*; PME-1 primary: 33*; Fam108b confirm: 15

What do the screens show for `CCOc1cc2c3c(c1)C(C)=CC(C)(C)N3C(=O)C2=O`?
Fam108B counter: 2; pPAFAH FP inh: 3; PAFAH1B3 FP inh: 9; PAFAH2 FP inh: 1; PAFAH1B2 inh: 6; PME-1 primary: 7

How did CCCCCc1ccnc(CC(=O)c2ccc(OC)cc2)c1 do in these assays?
PAFAH1B3 FP inh: 2; PAFAH2 FP inh: -1; PAFAH1B2 inh: 9

How did CCOC(=O)Cc1cc(=O)n2[nH]c(-c3ccc(C)cc3)cc2n1 do in these assays?
Fam108B counter: -2; pPAFAH FP inh: 34*; PAFAH1B3 FP inh: -1; PAFAH2 FP inh: 6; PAFAH1B2 inh: 3; PME-1 primary: -1

Results for O=C1CC(NS(=O)(=O)c2cccnc2)CN1c1cccc(F)c1 (centres undefined) ?
Fam108B counter: -2; pPAFAH FP inh: 4; PAFAH1B3 FP inh: 11; PAFAH2 FP inh: 1; PAFAH1B2 inh: 3; PME-1 primary: 0

Results for COc1ccc(C2C3=C(CC(C)(C)CC3=O)Nc3c2c(=O)[nH]c(=O)n3Cc2ccccc2)cc1 (centres undefined) ?
Fam108B counter: 21*; pPAFAH FP inh: 1; PAFAH1B3 FP inh: 0; PAFAH2 FP inh: 14; PAFAH1B2 inh: 3; PME-1 primary: -4; Fam108b confirm: 22*

What do the screens show for `Cc1ccc(-c2cc(-c3ccco3)c3c(N)c(C(=O)NN)oc3n2)cc1`?
Fam108B counter: 30*; pPAFAH FP inh: 32*; PAFAH1B3 FP inh: 13; PAFAH2 FP inh: 22; PAFAH1B2 inh: 5; PME-1 primary: 6; Fam108b confirm: 13

How did CC(=O)Oc1cc2c3c(c1)/C(=C1/SC(=S)NC1=O)C(=O)N3C(C)(C)C=C2C do in these assays?
Fam108B counter: 19*; pPAFAH FP inh: 30*; PAFAH1B3 FP inh: 16; PAFAH2 FP inh: 37*; PAFAH1B2 inh: 48*; PME-1 primary: 25; Fam108b confirm: 22*

From PubChem
